Compound activity (PubChem)
Sampled rows, rich in hits. Any-hit rate of the full collection: about 0.9%.
A647 fluor: qHTS Assay for Spectroscopic Profiling in A647 Spectral Region | 59,000 tested, under 10 active | Compound fluorescence, A647 channel (570/671 nm), Tris buffer | AID 592, 2007 | max dye-equivalent concentration, M
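Compounds pinned into 100 mM Tris pH 8.0, 15 min at room temperature, then read with 570 nm excitation/671 nm emission filters. Fluorescence normalized to an on-plate six-point Alexa 647 standard curve, giving dye-equivalent concentration per compound concentration.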
A488 fluor: qHTS Assay for Spectroscopic Profiling in A488 Spectral Region. compound autofluorescence, A488 spectral region, dye equivalency; Compound Type: qHTS ECL - MLSMR. max dye equivalency, M. 59,000 tested, 0.1% active. AID 591, 2007
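Read-out: relative fluorescence at 480/540 nm, expressed as Alexa 488 dye-equivalent concentration from a six-point A488 standard included per plate. Conditions: 100 mM Tris, pH 8.0; 15 min incubation, room temperature.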
Resorufin autofl: qHTS Assay for Spectroscopic Profiling in Resorufin Spectral Region. Compound fluorescence, resorufin region 547/598 nm, buffer; active compounds read high. max dye-equivalent concentration, M. 59,000 tested, 0.04% active
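Read-out: intrinsic compound fluorescence at ex 547/em 598 nm after 15 min at RT in pH 8.0 Tris (100 mM). Values expressed as resorufin-equivalent concentration from per-plate standard series.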
Fluorescein fluor: qHTS Assay for Spectroscopic Profiling in Fluorescein Spectral Region | max fluorescein-equivalent concentration, M | Compound autofluorescence, 480/540 nm, fluorescein-equivalent; active compounds read high | AID 593, 2007 | 59,000 tested, 0.91% active; in the data active means max fluorescein-equivalent concentration above about 10 nM; inconclusive means between about 1.1 nM and that limit
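Autofluorescence profiling; 100 mM Tris, pH 8.0; incubation 15 min at RT; ex/em 480/540 nm; result as fluorescein-equivalent concentration.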
Texas Red fluor: qHTS Assay for Spectroscopic Profiling in Texas Red Spectral Region. Compound fluorescence, Texas Red channel, 547/618 nm; active compounds read high. max dye-equivalent concentration, M. 59,000 tested, 0.06% active. AID 587, 2007; in the data active means max dye-equivalent concentration above about 10 nM; inconclusive means between about 1.1 nM and that limit
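Spectral interference profiling: each compound concentration's relative fluorescence, read with a 547 nm excitation and 618 nm emission filter pair, was normalized to a per-plate Texas Red standard curve.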
Rhodamine fluor: qHTS Assay for Spectroscopic Profiling in Rhodamine Spectral Region; Rhodamine-region fluorescence, 547/598 nm, Tris buffer; active compounds read high; max dye-equivalent concentration, M; 59,000 tested, 0.05% active; in the data active means max dye-equivalent concentration above about 11 nM; inconclusive means between about 1.1 nM and that limit
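Compound fluorescence in 100 mM Tris, pH 8.0, read after 15 min at room temperature with 547 nm excitation and 598 nm emission. Output is dye-equivalent concentration from an on-plate rhodamine standard series.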
Each line names hits and unclear results; the compound was inactive in the other large screens. Unless noted, how the calls were made is not given here.

CCN1C(=O)/C(=C\N2CCCc3ccccc32)SC1=S	Fluorescein fluor 2e-08M, Texas Red fluor inconclusive
Cc1cc(C)n(C(=O)COc2c(C)cccc2C)n1	Fluorescein fluor inconclusive
CN1CCc2c(sc3c2C(=O)NC(c2ccc4c(c2)OCO4)N3)C1 (stereo not drawn)	Fluorescein fluor inconclusive, Texas Red fluor inconclusive
C=CCn1c(=O)/c(=C/c2ccc(O)cc2)s/c1=C(/C#N)c1nnc2n1CCCCC2	A488 fluor inconclusive, Fluorescein fluor 9.41e-08M
COc1ccc(C(=O)N2CCC3(CCCN(c4cccc(-c5ccccc5)c4)C3)CC2)cc1	Fluorescein fluor 1.4e-08M
Cc1cc(C)c2c(=O)[nH]c(=O)n(Cc3ccccc3)c2n1	Fluorescein fluor 1.32e-08M
COc1cc(/C=C(\C#N)C(=O)c2ccc(O)c(O)c2)cc(I)c1O	Fluorescein fluor 1.32e-08M
CCCCC[C@H](CC(=O)NO)C(=O)N[C@@H](C(=O)N1CCC[C@H]1CO)C(C)C	Fluorescein fluor inconclusive
CNC(=O)[C@@H]1O[C@@H](n2cnc3c(NCc4ccc(N)cc4)ncnc32)[C@@H](O)[C@H]1O	Fluorescein fluor inconclusive
Brc1ccc(-c2nnc3sc(CN4CCC5(CC4)OCCO5)cn23)cc1	Fluorescein fluor 1.1e-08M
C[C@]12C=CC(=O)C=C1CC[C@@H]1[C@H]3C[C@@H](O)[C@](O)(C(=O)CO)[C@]3(C)C[C@H](O)[C@]12F	Fluorescein fluor inconclusive
CN(C)c1ncc2nc(-c3cccs3)c(=O)n(C3CC3)c2n1	Fluorescein fluor 1.46e-08M
COc1cccc2c1[C@@H]1CN(CCCCn3c(=O)[nH]c4c(sc5ncc(-c6ccccc6)nc54)c3=O)C[C@H]1CO2	Fluorescein fluor inconclusive
COc1ccccc1NC(=O)CC1Nc2ccccc2NC1=O (stereo not drawn)	none
C=Cc1c(C)c2cc3[nH]c(cc4nc(cc5nc(cc1[nH]2)C(C)=C5CCC(=O)O)C(CCC(=O)O)=C4C)c(C)c3C=C	Fluorescein fluor inconclusive, Texas Red fluor 1.01e-08M
CN(C)c1ccc(/C=C/c2ccncc2)cc1	Fluorescein fluor 1.2e-08M
Cc1nc(NCCCn2ccnc2)c2ccccc2n1	Fluorescein fluor inconclusive
Cc1ccc(C2NC(=O)c3c(sc4c3CCN(C)C4)N2)o1 (stereo not drawn)	Fluorescein fluor 1.21e-08M
c1cncc(-c2cncnc2NC2CCNCC2)c1	Fluorescein fluor 1.4e-08M
COc1cccc(Nc2ncc3nc(-c4cn(C)c5ccccc45)c(=O)n(C[C@H]4CCCO4)c3n2)c1	Fluorescein fluor 1.6e-08M
CC(C)[C@@H]1OC(=O)C=CC=CC=CC=CC=CC[C@@H](O)[C@H](C)[C@@H](O)C[C@H](O)C[C@H](O)C[C@H](O)C[C@H](O)C[C@H](O)C[C@H](O)C=C[C@@H]1C	Texas Red fluor inconclusive
C=C1CC[C@@H](O)C/C1=C/C=C1\CCC[C@]2(C)[C@@H]1CC[C@H]2[C@@H](C)/C=C\[C@@H](C)C(C)C	none
COc1ccc2nc(N3CCCC3)c(C#N)cc2c1	A488 fluor inconclusive, Fluorescein fluor 7.21e-08M
COc1ccc(C2=CC(c3ccc(Cl)cc3)n3cnnc3N2)cc1OC (stereo not drawn)	A488 fluor inconclusive, Fluorescein fluor 3.52e-08M
CCC1=C/C(=C/N(C)c2ccccc2)C(=O)S1	Fluorescein fluor 1.49e-08M
COc1ccccc1C1C=C(c2ccc(Cl)cc2)Nc2nc(NS(C)(=O)=O)nn21 (stereo not drawn)	Fluorescein fluor 1.49e-08M, Texas Red fluor inconclusive
COC(=O)[C@](C)(N)Cc1ccc(O)cc1	Fluorescein fluor inconclusive
CC(C)[C@H]1C(=O)C(C(N)=O)=C(O)[C@]2(O)C(=O)C3=C(O)c4c(O)ccc(N(C)C)c4C[C@H]3C[C@@H]12	Texas Red fluor inconclusive
Cc1ccc(C)n1Cc1ccc(C(=O)O)cc1	A647 fluor inconclusive, Fluorescein fluor 1.1e-08M
CCCn1c(O)c(CN2CCCCC2)c(C)c(C#N)c1=O	Fluorescein fluor 1.5e-08M, Texas Red fluor inconclusive
Cc1ccc(/C=c2\s/c(=C(/C#N)C(=O)N3CCCC3)n(Cc3ccco3)c2=O)s1	A488 fluor inconclusive, Fluorescein fluor 6.39e-08M, Texas Red fluor inconclusive
CCN1CC=C2C(C#N)=C(N)C(C#N)(C#N)[C@H](c3cccc(OC)c3OC)[C@H]2C1	A488 fluor inconclusive, Fluorescein fluor 9.6e-08M
C[C@@]12C[C@H](O)[C@@H]3[C@H](CCC4=CC(=O)CC[C@]43C)[C@H]1CC[C@@H]2c1csc(N)n1	Fluorescein fluor inconclusive, Texas Red fluor inconclusive
Cn1c(=O)c(NCCO)c2c3c(cccc31)C(=O)c1ccccc1-2	A488 fluor 1.3e-06M, Resorufin autofl 5.2e-08M, Fluorescein fluor 2.5e-05M, Texas Red fluor inconclusive, Rhodamine fluor 8.5e-08M
COc1ccc(O)c(C(=O)c2cc(C#N)c(=O)n(-c3c(C)n(C)n(-c4ccccc4)c3=O)c2)c1	A488 fluor inconclusive, Fluorescein fluor 1.2e-07M
CCNc1cccc2c1C(=O)N(C)C2=O	A488 fluor 1.28e-08M, Fluorescein fluor 2.69e-07M
Nc1cc(C(=O)O)[nH]c(=O)n1	Fluorescein fluor 1.07e-08M
CCN1C(=O)c2cccc3cccc1c23	Texas Red fluor inconclusive
C[C@@H]1O[C@@H](n2cc(F)c(=O)[nH]c2=O)[C@H](O)[C@@H]1O	Fluorescein fluor inconclusive
Clc1ccc([C@@H](c2ccccc2Cl)C(Cl)Cl)cc1	Texas Red fluor inconclusive
COC(=O)/C=c1/sc2n(c1=O)CCN=2	none
COc1ccc(NC(=O)N2CCCC3(CCN(C(=O)c4ccc(OC)cc4)CC3)C2)cc1	Fluorescein fluor 2.6e-08M
Nc1ccc(CCNc2ncnc3c2ncn3[C@@H]2O[C@@H](CO)[C@H](O)[C@@H]2O)cc1	Fluorescein fluor inconclusive
Cn1c(=O)c2[nH]c(CS(=O)(=O)Cc3nc4c([nH]3)c(=O)n(C)c(=O)n4C)nc2n(C)c1=O	A488 fluor inconclusive, Fluorescein fluor 1.22e-07M, Texas Red fluor inconclusive
C[C@@]12CC[C@H]3[C@H](CC=C4C[C@@H](O)CC[C@@]43C)[C@@H]1CC[C@@H]2N(CCO)CCO	none
O=[N+]([O-])c1ccc2c(N=Nc3ccc4ccccc4c3O)c(O)cc(S(=O)(=O)O)c2c1	Fluorescein fluor inconclusive
CC(=O)c1c(C)[nH]c(C(=O)CSc2nc3ccccc3c(=O)n2CCCN2CCOCC2)c1C	Fluorescein fluor inconclusive, Texas Red fluor inconclusive
CN1C2C=C3C(C#N)=C(N)C(C#N)(C#N)[C@@H](c4ccsc4)[C@@H]3C1CC2 (stereo partly drawn)	Texas Red fluor inconclusive
CC(C)N1CC2=C(OC(N)=C(C#N)C2c2cccnc2)/C(=C/c2cccnc2)C1 (stereo not drawn)	Fluorescein fluor inconclusive, Texas Red fluor 1.3e-08M
CCOn1c(=O)c(-c2cc3ccccc3o2)[n+]([O-])c2ccccc21	A488 fluor inconclusive, Fluorescein fluor 1.31e-07M
